An excerpt weighted towards active compounds, which were near 2.5% of everything screened.
Cruzain inh noDet: cruzain (T. cruzi) inhibition without detergent; P25779; purified cruzain, Z-FR-AMC fluorescence, no detergent; Potency, µM, for inactives: max response, negative = inhibition, usual class: inhibitors; 200,000 tested, 2.3% active; AID 1476;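 further: plate controls were enzyme without inhibitor for no effect and buffer without enzyme for full effect; nearly all actives have a fitted effect of over 40% in size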
Target sequence (P25779 123-467 limits assumed): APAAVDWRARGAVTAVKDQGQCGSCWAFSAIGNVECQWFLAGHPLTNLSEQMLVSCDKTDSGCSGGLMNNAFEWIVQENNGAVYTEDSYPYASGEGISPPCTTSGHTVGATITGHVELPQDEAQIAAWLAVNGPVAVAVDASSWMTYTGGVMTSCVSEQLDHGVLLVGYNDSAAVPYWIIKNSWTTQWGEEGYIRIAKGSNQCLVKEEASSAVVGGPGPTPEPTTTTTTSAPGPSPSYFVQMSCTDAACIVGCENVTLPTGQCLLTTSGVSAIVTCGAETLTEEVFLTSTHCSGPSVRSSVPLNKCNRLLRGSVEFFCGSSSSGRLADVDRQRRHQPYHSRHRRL
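Purified cruzain at 1.5 nM, pre-incubated 15 min with compound at room temperature in 100 mM sodium acetate pH 5.5, 5 mM DTT, 0.00005% Triton X-100. Reaction started with 2 uM Z-FR-AMC; AMC fluorescence increase over 60 s gives rate.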
Cruzain inh Det: cruzain (T. cruzi) inhibition with detergent. P25779. purified cruzain, Z-FR-AMC fluorescence, 0.01% Triton. Potency, µM, for the others: max response, negative = inhibition, most hits filed as inhibitors. 200,000 tested, 0.43% active;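 further: plate controls were neutral wells for no effect and buffer without enzyme for full effect; nearly all actives have a fitted effect of over 40% in size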
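Compounds were screened in titration against cruzain (1.5 nM) with 0.01% Triton X-100 to counter colloidal aggregation. Activity was the AMC fluorescence increase over 60 s after adding 2 uM Z-FR-AMC at pH 5.5.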
Numbers without * were called inactive; u = inconclusive. The call rests on the fitted dose curve; in most records, active means well fitted curve in the direction sought with a large enough effect; inconclusive means small, poorly fitted or top-dose-only effect, or another doubt; inactive means no such curve, though single readings can be large; an effect the other way counts as inactive or inconclusive. Potency means the concentration at half of the fitted maximal effect.

SMILES | Cruzain inh noDet | Cruzain inh Det
Cc1ccc(CNC(=O)c2c[nH]c3ccc(S(=O)(=O)Nc4ccc(C(C)C)cc4)cc3c2=O)cc1 | u | -5%
CN(CCOc1ccc(-c2ccn(S(=O)(=O)c3c(Cl)cccc3Cl)n2)cc1)c1ccccn1 | u | 6%
Cc1cccc(CNC(=O)c2ccc3c(c2)c(C)c(C)n3Cc2ccccc2)c1 | u | 2%
CCc1ccc(OCc2nnc(NC(=O)c3cccs3)s2)cc1 | 13µM* | 2%
Cc1[nH]c2ccccc2c1C(=O)CSc1nc2cc(S(=O)(=O)N3CCCCC3)ccc2o1 | 25µM* | 1%
COc1cc(-c2nc3nc(C)cc(C)n3c2Nc2ccc(Cl)cc2)ccc1O | u | -9%
COC(=O)c1c(NC(=O)c2ccccc2N(C)S(=O)(=O)c2ccccc2)sc2c1CCCC2 | 25µM* | -7%
ClC1=C(Cl)C2(Cl)C3C4CC(C5OC45)C3C1(Cl)C2(Cl)Cl (stereo unspecified) | 1.6µM* | -2%
CSc1ccc(C(=S)N2CCN(C(c3ccccc3)c3ccccc3)CC2)cc1 | 4µM* | -2%
Cc1nc(-c2ccc(S(=O)(=O)Nc3cc(Cl)ccc3C)cc2)co1 | 9% | -8%
Cc1ccc2c(=O)cc(C(=O)Nc3ccc(S(=O)(=O)Nc4ncccn4)cc3)oc2c1C | -16% | -2%
Cc1nc2nc(-c3ccccc3)cc(=O)n2[nH]1 | -3% | 1%
CCn1c(SCC(=O)Nc2oc(-c3ccccc3)c(-c3ccccc3)c2C#N)nnc1-c1cc(OC)cc(OC)c1 | 7.9µM* | 5%
CC(=O)c1ccc(NC(=O)CN2C(=O)/C(=C/C=C/c3ccccc3)SC2=S)cc1 | 10µM* | -8%
N#Cc1c(-c2ccccc2)cc(-c2ccccc2)nc1SCC(O)CS(=O)(=O)Cc1ccccc1 (stereo unspecified) | 20µM* | -2%
CCCCCNC(=O)CCn1c(=O)[nH]c2ccccc2c1=O | -4% | 1%
CCc1ccc(CNC(=O)Cc2c(C(=O)O)c(C)cn2C)cc1 | -9% | 2%
COc1ccc(OC)c(-c2csc(NC(=O)CSc3ccccc3)n2)c1 | 4% | -6%
Cc1ccc(NC(=O)c2cc3c(=O)n(Cc4ccco4)ccc3nc2C)cc1C | u | -7%
Cc1ccc2c(c1)n([O-])c1c([n+]2=O)CCCC1 | -4% | 6%
CN(Cc1ccc(F)cc1)S(=O)(=O)c1nnc(NC(=O)c2ccccc2)s1 | u | -1%
COc1ccc(/C=C(\C#N)C(=O)OCC(=O)Nc2c(C)cccc2C)cc1 | u | -1%
CCOc1ccc(NC(=O)c2sc(-n3nc(C)c(CCC(C)C)c3C)nc2C)cc1 | 1% | -2%
Nc1c(S(=O)(=O)O)cc(S(=O)(=O)O)c2ccc(N=Nc3ccccc3)c(O)c12 | -7% | 0%
Cc1ccc2oc(C(=O)Nc3c(C(=O)Nc4ccccc4)oc4ccccc34)cc(=O)c2c1 | -10% | 0%
SMILES | Cruzain inh noDet | Cruzain inh Det
CC1=C(C(=O)OCc2ccc3c(c2)OCO3)C(c2ccccc2)NC(=O)N1 (stereo unspecified) | -6% | -4%
Cc1cc(C(=O)N/N=C/c2ccc(Cl)c([N+](=O)[O-])c2)c(C)n1-c1ccc(F)cc1 | 7.9µM* | 1%
CCCCSCCCNC(=O)c1cn(CC)c2ccc(S(=O)(=O)N3CCCCCC3)cc2c1=O | 6% | -6%
O=[N+]([O-])c1cc(C(F)(F)F)cc([N+](=O)[O-])c1N1CCN(S(=O)(=O)c2ccccc2)CC1 | -4% | -7%
O=C1C(Cl)=C(N2CCN(Cc3ccccc3)CC2)C(=O)N1c1ccccc1 | -12% | -26%
Cc1ccc(OCC(=O)Nc2nc(-c3ccc(Br)cc3)ns2)cc1 | 8% | -4%
Clc1cccc(N2CCN(c3nc4ccccc4n4nnnc34)CC2)c1 | 20µM* | -3%
COc1ccc(Nc2oc(/C=C/c3ccccc3OC)nc2C#N)cc1 | u | -1%
COc1ccc(C(=O)Nc2cc(Cl)cc(Cl)c2)c(OC)n1 | 13µM* | 2%
CC1(C)C[C@](C)(C(=O)c2ccccc2)C=C1c1ccccc1 | 2% | 0%
COc1ccc([N+](=O)[O-])cc1NC(=O)C(C)c1ccccc1 (stereo unspecified) | -4% | -7%
COC(=O)Cc1nnc(NC(=O)c2ccccc2)s1 | -8% | -2%
O=C(Nc1nc2c(F)cccc2s1)c1ccc(S(=O)(=O)N2CCCc3ccccc32)cc1 | -1% | 1%
Cc1cc(=O)n(CC(=O)N2CCCCC2)c2c1c(C)nn2C | -2% | -2%
O=C(CCN1CCc2ccccc2CC1)c1ccc2c(c1)OCCO2 | 16µM* | u
CCCN(CCC)C(=O)Cn1c(=O)n(Cc2ccc(C(=O)NCCc3ccc(Cl)cc3)cc2)c(=O)c2ccccc21 | 10% | -1%
Cc1cc(NC(=O)c2ccc3c(c2)N(Cc2cccc(Cl)c2)C(=O)c2ccccc2S3(=O)=O)ccc1Br | 3.2µM* | -1%
CCC(=O)NCCc1nc2ccccc2[nH]1 | 1% | 1%
COc1ccccc1NC(=O)CN1C(=O)C2(SCC(=O)N2c2ccc(F)c(F)c2)c2ccccc21 (stereo unspecified) | 16µM* | -5%
COc1cc(OC)c2c(-c3cccc(-c4cccc(C)c4)c3)cc(=O)oc2c1 | 10µM* | 0%
Cc1cccc(-c2nnn3c2nc(NCCc2ccc(S(N)(=O)=O)cc2)c2ccccc23)c1 | u | -1%
O=C(Nc1cnc(N2CCC(N3CCCCC3)CC2)c(C(=O)O)c1)c1ccc(Br)cc1 | -10% | -3%
Cc1ccc(S(=O)(=O)N2CCCCC2)cc1NC(=O)COC(=O)CNC(=O)c1cc(Cl)cc([N+](=O)[O-])c1 | 20µM* | 10µM*
O=C(O)CC1S/C(=N/N=C/C=C/c2ccccc2)NC1=O (stereo unspecified) | -3% | -17%
Cc1ccc(Cl)cc1N1CCN(CCCNC(=O)C2COc3ccccc3C2)CC1 (stereo unspecified) | 17% | -1%
SMILES | Cruzain inh noDet | Cruzain inh Det
Cc1cc(C)cc(OCC(=O)Nc2ccc(F)cc2)c1 | -19% | 0%
COC(=O)[C@H](Cc1ccccc1)NC(=O)O[C@@H]1C(=O)c2ccc(OC)cc2O[C@H]1c1cccc(C(F)(F)F)c1 | 17% | -1%
O=C(Nc1nc2ccc(Oc3ccccc3)cc2s1)c1cc([N+](=O)[O-])ccc1N1CCOCC1 | 16µM* | -18%
Cn1cc(S(=O)(=O)N2CCCCCC2)cc1C(=O)NCc1ccc(Cl)cc1 | -6% | -26%
CCOC(=O)C1=C(CSc2nc(-c3ccccc3)ccc2C#N)OC(N)=C(C#N)C1c1ccc(OC)cc1 (stereo unspecified) | 16µM* | -4%
O=C(CSc1nnc2c(n1)[nH]c1ccc(F)cc12)OCc1ccccc1 | 13µM* | 3%
COc1cccc(Nc2ncc3nc(C)c(=O)n(C4CC4)c3n2)c1 | 26% | 3%
COc1ccccc1NC(=O)c1cnc(SCC(=O)N2CCOCC2)n(C)c1=O | -5% | -3%
Cc1ccc(C(=O)CN2CCC(NC(=O)C3CCCCC3)CC2)cc1 | u | 25µM*
O=C(Cn1nc(Cc2cccnc2)c2ccccc2c1=O)Nc1ccc(F)c(Cl)c1 | -2% | -5%
O=C(Cn1nc(-c2ccccc2)nc(Cc2ccccc2)c1=O)Nc1ccc(Cl)cc1 | u | 1%
CCN1CCc2nc(NC(=O)C(c3ccccc3)c3ccccc3)sc2C1 | -7% | 0%
CC(C)Oc1ccc(CNC(=O)C2CCN(c3nc4ccccc4nc3C(F)(F)F)CC2)cc1 | -2% | 3%
COc1cccc(NC(=O)c2oc3ccc(S(=O)(=O)N4CCC5(CC4)OCCO5)cc3c2C)c1 | u | -2%
CCOC(=O)c1ccc(N2C(=O)c3n[nH]c(-c4cccs4)c3C2c2ccc(CC)cc2)cc1 (stereo unspecified) | 5µM* | -6%
CCC(=O)Nc1cc(C(=O)OCc2ccc(C(=O)Oc3ccccc3)cc2)ccc1C | 13µM* | -2%
CCOc1ccccc1CNC(=O)c1[nH]c2ccccc2c1Sc1ccccc1 | 16% | -6%
